Source: PubChem BioAssay (NCI)
About 83,000 compounds went through this panel and 20% of them were active in at least one assay; those are over-represented in the sample as a whole.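 Interpretation: 100, growth as untreated; towards 0, rising growth inhibition; 0, no net growth; 0 to -100, cell death. Compounds scoring below 10 were considered active.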 Unmarked numbers belong to inactive results. Calls of active or inactive are those of the source.

Legend:
Assay in all cases: NCI-60 one-dose screen, 48 h (100 = growth as untreated, 0 = no growth, -100 = all killed)
HCT-15 colon = conditions: 10 µM unless noted
HT29 colon = conditions: 10 µM unless noted
SNB-19 CNS = conditions: 10 µM unless noted
U251 CNS = conditions: 10 µM unless noted
PC-3 prostate = conditions: 10 µM unless noted
SK-MEL-5 melanoma = conditions: 10 µM unless noted
UACC-62 melanoma = conditions: 10 µM unless noted
LOX IMVI melanoma = conditions: 10 µM unless noted
SK-MEL-28 melanoma = conditions: 10 µM unless noted
SK-MEL-2 melanoma = conditions: 10 µM
EKVX NSCLC = conditions: 10 µM unless noted
SN12C renal = conditions: 10 µM unless noted
UO-31 renal = conditions: 10 µM unless noted
TK-10 renal = conditions: 10 µM unless noted
ACHN renal = conditions: 10 µM unless noted
CAKI-1 renal = conditions: 10 µM unless noted
CCRF-CEM leukemia = conditions: 10 µM unless noted
MOLT-4 leukemia = conditions: 10 µM unless noted
A498 renal = conditions: 10 µM unless noted

Structure (SMILES)	growth (HCT-15 colon)	growth (HT29 colon)	growth (SNB-19 CNS)	growth (U251 CNS)	growth (PC-3 prostate)	growth (SK-MEL-5 melanoma)	growth (UACC-62 melanoma)	growth (LOX IMVI melanoma)	growth (SK-MEL-28 melanoma)	growth (SK-MEL-2 melanoma)	growth (EKVX NSCLC)	growth (SN12C renal)	growth (UO-31 renal)	growth (TK-10 renal)	growth (ACHN renal)	growth (CAKI-1 renal)	growth (CCRF-CEM leukemia)	growth (MOLT-4 leukemia)	growth (A498 renal)
NS(=O)(=O)c1ccc(CCN2C(=O)/C(=C\c3ccc(Cl)cc3)C=C2c2ccc3ccccc3c2)cc1	94.9%	87.9%	92.5%	85.5%	75.8%	94.8%	71.8%	96.1%	103%	106%	89.4%	94%	78.4%	95.5%	90%	82.4%	106%	86.3%	–
C[C@@H](Oc1cc(-n2cnc3ccc(CN4CCN(C)CC4)cc32)sc1C(N)=O)c1ccccc1C(F)(F)F	6.53% (active)	4.62% (active)	26.1%	29.1%	32.9%	4.6% (active)	51.1%	4.53% (active)	38%	–	38.9%	15.6%	16.6%	52.2%	31.1%	28.3%	6.03% (active)	-7.58% (active)	-23% (active)
COCC(=O)NC/C=C/c1ccc2ncnc(Nc3ccc(Oc4ccc(C)nc4)c(C)c3)c2c1	33.3%	12.2%	77.9%	62.9%	74.1%	13.1%	7.95% (active)	31.7%	12.2%	–	38.9%	34.9%	16.8%	5.8% (active)	16.1%	18.6%	79.2%	29.3%	24.6%
CCOc1cc2ncc(C#N)c(Nc3ccc(F)c(Cl)c3)c2cc1NC(=O)/C=C/CN(C)C	-31.1% (active)	-35.3% (active)	-26.6% (active)	-70.9% (active)	-1.37% (active)	-94.5% (active)	-46.7% (active)	-72.3% (active)	-75.4% (active)	–	-22% (active)	-51.7% (active)	-92.2% (active)	-75.9% (active)	-94.3% (active)	-59.6% (active)	0.208% (active)	-26% (active)	-3.54% (active)
CCc1ccc(/C=C/c2ccc(O)c3ncccc23)[n+](C)c1	85%	50.9%	41.1%	25.9%	61.3%	26.3%	35.7%	55.6%	60.7%	78.4%	47%	31.4%	27.1%	85.5%	89.3%	–	22.8%	7.81% (active)	29.6%
Ic1ccccc1-c1ccccc1	112%	114%	101%	105%	99.9%	–	100%	103%	113%	–	120%	101%	85.5%	106%	109%	111%	90.1%	101%	89.8%
Nc1ncnc2c1c(-c1cccc(OCc3ccccc3)c1)cn2C1CC(CN2CCC2)C1 (stereo not drawn)	10.1%	-39.8% (active)	32.1%	-17.9% (active)	27.4%	-96.7% (active)	-55.9% (active)	-75% (active)	-69.6% (active)	–	30.1%	35.5%	-66.6% (active)	28.4%	18.7%	7.5% (active)	5.52% (active)	-14.5% (active)	-1.47% (active)
COc1ccc(-c2cnc(-c3ccc(Cl)cc3)[nH]2)cc1OC	100%	97.6%	96%	102%	81.3%	97.4%	94.6%	110%	104%	–	117%	91.6%	95.4%	139%	–	121%	-55.7% (active)	106%	90.6%
CN(c1ncccc1CNc1nc(Nc2ccc3c(c2)CC(=O)N3)ncc1C(F)(F)F)S(C)(=O)=O	2.3% (active)	-28.4% (active)	7.98% (active)	-0.121% (active)	7.2% (active)	-38.3% (active)	-64.6% (active)	2.21% (active)	-16.1% (active)	–	8.69% (active)	9.55% (active)	-4.35% (active)	0.859% (active)	-0.448% (active)	12.1%	3.5% (active)	0.451% (active)	-16.6% (active)
C=C1CC[C@@H]2[C@](C)(COC(C)=O)[C@H](OC(C)=O)CC[C@@]2(C)[C@@H]1C/C=C1/C(=O)OC[C@H]1OC(C)=O	-23% (active)	-39.4% (active)	83%	54%	88.5%	56.2%	29.7%	-74.4% (active)	37.8%	–	103%	33.4%	62.8%	16.9%	19.5%	81.5%	-11.4% (active)	-6.05% (active)	90.6%
CN1CC[C@H](c2c(O)cc(O)c3c(=O)cc(-c4ccccc4Cl)oc23)[C@H](O)C1	4.15% (active)	-19.8% (active)	10.1%	5.78% (active)	-4.62% (active)	-19% (active)	-49.6% (active)	4.81% (active)	-29.4% (active)	–	0.266% (active)	10.4%	-14.1% (active)	-0.739% (active)	4.43% (active)	10.1%	10.2%	1.35% (active)	–
COc1cc2nc(Nc3cccc(Cl)c3)nc(N)c2cc1OC	6.41% (active)	6.72% (active)	106%	66.4%	53.9%	64.5%	96.3%	59.8%	83.8%	–	111%	79.3%	75.3%	91.9%	95.8%	146%	-81.3% (active)	53.7%	–
CCCCn1c(C)nc2ccc(Nc3nc(N4CCN(C)CC4)nc4nc[nH]c34)cc21	110%	90.9%	95.6%	82.9%	84.2%	86.8%	91.9%	83.9%	109%	–	96.9%	87.3%	83.7%	104%	106%	99.8%	90.5%	87.1%	71.7%
CC(=O)OC1Oc2ccccc2-c2oc(=O)c(-c3cc4ccc(N(C)C)cc4oc3=O)cc21 (stereo not drawn)	46.2%	72.4%	48.2%	48.3%	34.8%	18.8%	67.3%	43.2%	103%	46.7%	35.3%	72%	–	12.2%	47.4%	46.1%	6.68% (active)	-28.3% (active)	14.2%
O=C(N/N=C/c1ccc(Cl)cc1)c1cc(-c2cc3ccccc3o2)nn1-c1ccccc1	93%	107%	94.5%	96%	89.6%	56.3%	83.7%	84.7%	99.7%	91.2%	89.6%	94.9%	–	94.8%	–	100%	95.6%	78%	–
CC[C@@H]1C(=O)N(C)c2cnc(Nc3ccc(C(=O)NC4CCN(C)CC4)cc3OC)nc2N1C1CCCC1	4.6% (active)	-3.91% (active)	31.3%	12.7%	28%	-80.6% (active)	11.6%	-73.5% (active)	34.4%	–	31.6%	2.27% (active)	13.4%	14.9%	21.2%	23%	-0.208% (active)	-14% (active)	-28.3% (active)
CC[C@H](Nc1ncnc2nc[nH]c12)c1nc2cccc(F)c2c(=O)n1-c1ccccc1	88.9%	50.4%	71.5%	77%	50.9%	80.2%	39.1%	74.6%	69.3%	–	80.1%	51.6%	31.3%	17.4%	41.5%	52.9%	52.3%	62.2%	-14.3% (active)
COc1ccc2c(CCC(c3ccccc3)c3ccccc3)c3[n+](cc2c1OC)CCc1cc2c(cc1-3)OCO2	47.1%	6.26% (active)	20.6%	10.5%	-39.8% (active)	–	-43.5% (active)	-58.5% (active)	3.87% (active)	-15% (active)	24.7%	0.0445% (active)	45.6%	8.09% (active)	23.4%	60.2%	6.45% (active)	-10.1% (active)	–
Cc1cc([C@@H](C)Nc2ccccc2C(=O)O)c2nc(N3CCOCC3)cc(=O)n2c1	44.5%	35.9%	52.8%	55.4%	30.5%	52.5%	14%	30.1%	43.9%	–	61.7%	44.1%	15.7%	42.6%	46.3%	18.9%	23.5%	20.6%	-36.7% (active)
O=C1NC(=O)[C@@H](c2cn3c4c(cccc24)CCC3)[C@@H]1c1c[nH]c2ccccc12	16.8%	0.272% (active)	27.3%	8.44% (active)	21.1%	3.82% (active)	33.9%	19.2%	61.3%	–	31.4%	31.1%	45.9%	43%	35.7%	27%	20.9%	18.6%	11.8%
CCN(CC)CCNc1ccc(N=Nc2cnc3ccccc3c2)c2ccccc12	-66.5% (active)	-90.3% (active)	-71.7% (active)	-76.9% (active)	-83.8% (active)	-97.8% (active)	-92.5% (active)	-81% (active)	-92.8% (active)	-76.9% (active)	-2.28% (active)	-88.9% (active)	-94.2% (active)	-79% (active)	-69.6% (active)	–	-78.2% (active)	-49.7% (active)	-91.5% (active)
CS(=O)(=O)CCNCc1ccc(-c2ccc3ncnc(Nc4ccc(OCc5cccc(F)c5)c(Cl)c4)c3c2)o1	-3.39% (active)	-59.1% (active)	3.57% (active)	-84.8% (active)	-20.6% (active)	-98.9% (active)	-52.4% (active)	-72.5% (active)	-95.7% (active)	–	29.9%	-17.9% (active)	19.6%	7.31% (active)	30.2%	40.1%	5.76% (active)	4.21% (active)	–
